# Data taken from the supplement of paper PMC3334620.
# Over roughly 33,000 sequences, “E-score (-0.5 to 0.5)” has its median near -0.017; the highest 2% begin near 0.3. The full list was thinned out, with the highest values kept by preference.
# Molecular target: T1, Sut1 (UniProt P53032)
# T1 sequence: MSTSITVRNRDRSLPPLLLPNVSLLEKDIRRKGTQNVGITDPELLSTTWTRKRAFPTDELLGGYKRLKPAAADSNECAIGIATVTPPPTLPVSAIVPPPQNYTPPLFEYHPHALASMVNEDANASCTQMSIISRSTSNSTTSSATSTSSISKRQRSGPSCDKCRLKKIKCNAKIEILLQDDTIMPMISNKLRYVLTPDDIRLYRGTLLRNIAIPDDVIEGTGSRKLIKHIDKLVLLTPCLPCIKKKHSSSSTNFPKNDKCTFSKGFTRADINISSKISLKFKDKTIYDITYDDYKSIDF
# Assay: PBM E-score (8-mer binding enrichment) (E-score (-0.5 to 0.5)); higher = stronger / more preferred TF binding
# Settings: protein concentration: 200 nM; construct: GST-full length
# Outline: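 Universal all-10-mer Agilent arrays, double-stranded by primer extension on fresh or once-stripped slides, were probed with about 100-200 nM GST-tagged yeast transcription factors made by PURExpress. Fluorescent anti-GST detected bound protein, and masliner normalised the scans. E-scores from the Universal PBM Analysis Suite were given to each ungapped eight-base word pooled with its reverse complement.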
row,Sequence,PBM E-score
1,ACCAACCG,0.0755
2,AAGTCGGA,0.226
3,ACAGCATG,-0.124
4,CTGAATTC,-0.102
5,TCGGCCGA,0.323
6,GATAAAAA,0.263
7,ATTCCGAG,0.341
8,GAAATTAA,0.333
9,CGGAGCGA,0.325
10,ACCGGTCT,-0.115
11,CGGTGTCC,0.0917
12,CCCAAACA,0.00961
13,ATGATCGC,-0.106
14,AAATCCGG,0.36
15,AGGAGTCA,0.0481
16,TCTCTAAA,0.107
17,TAAAAATA,0.249
18,GCTTCGCA,-0.197
19,CAATCTCA,-0.0455
20,ATCGCTAC,-0.0624
21,AACCTTTG,0.0541
22,ATGTTCGG,0.181
23,AGTCTATG,-0.11
24,CGTTAAGC,0.125
25,CGGACCTC,0.411

row,Sequence,PBM E-score
1,AGCGCCCT,-0.128
2,CGCCGGAC,0.275
3,AATTCGGC,-0.0483
4,ACAAGCAG,0.0716
5,GAACCGAA,0.13
6,CCCTAACA,0.071
7,AAAAATTA,0.228
8,CTGCGTTC,0.0373
9,ACCTCCGC,-0.104
10,CCAACTCG,-0.141
11,GAAGCGAC,-0.0313
12,AAAAAATA,0.242
13,CTTCTCTC,-0.0216
14,ACCCCGGG,0.347
15,GAAGATTA,0.109
16,CGATTCTA,-0.0107
17,AGTGGATG,-0.0759
18,CAACCTAC,0.0861
19,CCTCAAGA,-0.113
20,CTTTTACC,0.149
21,GGACTTCA,0.321
22,TATTCGCA,0.0506
23,GAACGGAA,0.166
24,CAGCGGGG,-0.149
25,TACACTCA,0.0601

row,Sequence,PBM E-score
1,CCCCGGAA,0.216
2,ATTACTCA,0.162
3,AAAAACAA,0.316
4,ATATTAAA,0.37
5,CGAGTATA,0.0489
6,ATATATAA,0.351
7,GCAACTCC,0.299
8,CCCCGGCA,0.0139
9,AGGACTCA,-0.114
10,AAGCGCGC,0.105
11,ACGCATCA,-0.0138
12,ATTTAATA,0.265
13,CTTCCGAA,0.233
14,CAGTATTA,0.0764
15,GGCCCGGA,0.305
16,AGGTCCGA,0.457
17,ATCTCCAG,-0.0734
18,TCGGTGAA,0.0263
19,ATTCCAAA,0.0401
20,CCCGGGAA,-0.03
21,AAGTGATT,0.237
22,CATCGGAC,0.37
23,ACGGAGCC,0.219
24,AGACCACC,-0.0644
25,AACTCGAA,-0.0516

row,Sequence,PBM E-score
1,AACAAATA,0.201
2,ACCGGAAC,0.29
3,CTTCACTA,0.252
4,AAACCGGC,0.0626
5,CTCGGTGC,-0.02
6,AACCCGGA,0.333
7,AATTCCGA,0.371
8,CGGGGTTC,0.398
9,AAACGGAC,0.147
10,GTGCGGAA,0.0942
11,AAGTTCTA,0.0927
12,AACAGTCA,-0.138
13,AATCCTCG,-0.164
14,CGTCCGAA,0.125
15,CCTTCGAC,-0.232
16,AGGCTGAC,-0.245
17,ACCCCGAG,0.382
18,ACTCGTCG,-0.174
19,CGGACTCA,0.429
20,GACTTATA,0.326
21,GAATGTCC,0.282
22,ACACTCGG,0.00116
23,AATAAATT,0.237
24,AACCGAGA,0.195
25,GTAGCTCA,-0.0732

row,Sequence,PBM E-score
1,CTCTCCCC,-0.259
2,CGATCTCA,-0.0333
3,AAATTATA,0.351
4,ATCCATTA,0.076
5,TGTAATAA,0.315
6,CCCTGCTC,-0.0773
7,AAGGTCTA,-0.127
8,CATTCCGA,0.25
9,CATCCACC,-0.0255
10,GTCATAGA,-0.0539
11,AATTAATA,0.327
12,CGGAGAGA,0.317
13,AGCCACTG,-0.0195
14,CGCGCAAC,-0.114
15,TGCGCAAA,0.0678
16,AGAACCTC,-0.0985
17,CGTCCGCA,-0.177
18,AGTACGGC,-0.0481
19,AGAACTCT,0.07
20,ACCGGAGC,0.353
21,ACGGACAT,0.404
22,AATTCCGC,0.192
23,AGCGTCCC,-0.168
24,AGTTTATC,0.17
25,ATTACTTA,0.327

row,Sequence,PBM E-score
1,GTCGTTGA,-0.0946
2,CTCCGTGA,0.407
3,GCCGAGCA,-0.305
4,CCGCGAAC,0.0271
5,CATTATTC,0.231
6,CTCCGGAA,0.442
7,ATTTTATC,0.321
8,AGTTCTCC,0.0174
9,ACGTCTCA,-0.0462
10,TCCGGGAA,0.356
11,CGTCGGAA,0.196
12,CAGCCTGC,-0.224
13,CATCTGAC,-0.163
14,ACGCTATA,-0.103
15,CCAGCTGG,-0.188
16,CCCGGAAA,0.234
17,AGGCTCCC,-0.0884
18,AGAGCACA,-0.0607
19,ATTTTGTG,0.239
20,TCCTTCGA,0.11
21,CCTCCGGC,0.106
22,ACCGGAAA,0.268
23,TCACCGCA,-0.0955
24,AACTAACA,0.0858
25,AGCTCCAC,-0.0851

row,Sequence,PBM E-score
1,ATCTGCAG,0.0906
2,TAGTTATA,0.318
3,CCAGGGTC,-0.265
4,TGGTTAAA,0.159
5,TGGCGACA,-0.207
6,AATTCTGG,-0.0608
7,GAATGATA,0.259
8,GGAGTATA,0.311
9,GCCCGCGA,-0.0595
10,AGGTCTAA,-0.0642
11,ATCCGCGC,-0.0272
12,CGGCCCAA,-0.116
13,GGAAAGAC,-0.0333
14,AAATAAAG,0.224
15,ACTCCGAC,0.489
16,CGGACAAC,0.309
17,CCATTATA,0.135
18,ACCATCGA,-0.151
19,AATATACT,0.277
20,CGATACTA,0.193
21,AATTGAAG,0.115
22,AGTAAACG,-0.0776
